From PubChem BioAssay (Tox21)
Where “and” joins values, the source holds several entries; their conditions need not be identical. Equal entries are not always repeated. Results filed as inconclusive are left out. Calls of active or inactive are those of the source. Unless noted, the call rests on the fitted dose curve; in most records, active means well fitted curve in the direction sought with a large enough effect in the repeat runs; inconclusive means weak or mixed curves; inactive means no such curve, though single readings can be large; an effect the other way counts as inactive or inconclusive.

Key:
[1] = qHTS assay for small molecule agonists of the p53 signaling pathway (AID 651631; calls by dose curve; further: nearly all actives have a fitted effect of over 15% in size; further: potency means the concentration at half of the fitted maximal effect)
Outline: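 Testing took place in human colorectal HCT-116 cells with stable p53RE-driven beta-lactamase. After 16 h of compound exposure at 37 °C, a FRET substrate was added and fluorescence recorded 2 h later.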

[2] = qHTS assay for small molecules that induce genotoxicity in human embryonic kidney cells expressing luciferase-tagged ATAD5 (AID 651632); further: nearly all actives have a fitted effect of over 15% in size
Outline: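 Concentration-response screen for ATAD5 upregulation in HEK293T luciferase reporter cells; 16 hr treatment at 37C, then luminescence after 30 min with Amplite at room temperature.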

[3] = qHTS assay for small molecule agonists of the p53 signaling pathway - cell viability (AID 651633; calls by dose curve; further: series mostly up to about 83 µM; nearly all actives have a fitted effect of over 30% in size)
Outline: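 Viability counter-read: CellTiter-Glo luminescence (30 min, room temperature) in the same p53RE-bla plates. These plates had been exposed to compounds for 16 h at 37 C.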

[4] = qHTS assay for small molecules that induce genotoxicity in human embryonic kidney cells expressing luciferase-tagged ATAD5 - cell viability (AID 651634; calls by dose curve; further: nearly all actives have a fitted effect of over 25% in size)
Outline: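 15.5 hr compound or vehicle exposure of HEK293T cells expressing luciferase-tagged ATAD5 at 37C; live-cell protease activity is read by fluorescence after 30 min of CellTiter-Fluor.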

[5] = qHTS assay for small molecule disruptors of the mitochondrial membrane potential - cell viability (AID 720634; calls by dose curve;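 further: human HepG2 liver cancer cells; series mostly up to about 83 µM; nearly all actives have a fitted effect of over 20% in size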)
Outline: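 In this qHTS format, HepG2 cells plated overnight were pinned with compound, incubated 1 hr, and assayed for ATP luminescence with CellTiter-Glo after m-MPI dye addition.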

[6] = qHTS assay to test for compound auto fluorescence at 590 nm (red) in HepG2 cells (AID 720674)
Outline: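 1 hr compound incubation on HepG2 cells, 37 C, 5% CO2; plate read ex 540 nm / em 590 nm; intensities reported as Rose Bengal sodium equivalents.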

[7] = qHTS assay to test for compound auto fluorescence at 535 nm (green) in HepG2 cells (AID 720675)
[8] = qHTS assay to test for compound auto fluorescence at 460 nm (blue) in HEK293 cells (AID 720678)
Outline: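 Blue read-out at excitation 405 nm and emission 460 nm follows overnight compound exposure of HEK293 cells at 37C in 5% CO2. Activity is given as auto fluorescence equivalency to triamterene.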

[9] = qHTS assay to test for compound auto fluorescence at 590 nm (red) in HEK293 cells (AID 720679)
Outline: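 Red channel, Ex/Em 540/590nm; signal expressed as equivalency to Rose Bengal sodium. HEK293, 2,000 cells/well, 10% dialyzed FBS; 23 nL compound pinned after 4-5 hr attachment; overnight 37C/5% CO2 before reading.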

[10] = qHTS assay to test for compound auto fluorescence at 535 nm (green) in HEK293 cells (AID 720680)
[11] = qHTS assay to test for compound auto fluorescence at 460 nm (blue) in HEK293 cell free culture (AID 720681)
Outline: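 Blue fluorescence (Ex 405/Em 460 nm, triamterene-equivalent) was read immediately after pin transfer of compound or DMSO into medium (DMEM, 10% FBS) without cells.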

[12] = qHTS assay to test for compound auto fluorescence at 535 nm (green) in HEK293 cell free culture (AID 720682)
Outline: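 DMEM + 10% FBS, cell-free; cpd or DMSO pinned in; Ex485/Em535 read; output as fluorescein-equivalent signal.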

[13] = qHTS assay to test for compound auto fluorescence at 590 nm (red) in HEK293 cell free culture (AID 720683)
Outline: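 Red-channel autofluorescence of compounds in culture medium (DMEM, 10% FBS), no cells, measured at 540/590 nm. Rose Bengal sodium is the reference fluorophore for equivalence.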

[14] = qHTS assay to test for compound auto fluorescence at 590 nm (red) in HepG2 cell free culture (AID 720684)
Outline: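 No cells present: MEM + 10% FBS only. Compound pinned in, red label read (540/590 nm). Activity = fluorescence equivalent to Rose Bengal sodium.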

[15] = qHTS assay to test for compound auto fluorescence at 460 nm (blue) in HepG2 cell free culture (AID 720685)
Outline: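 Cell-free plates of MEM plus 10% FBS received 23 nL compound or DMSO vehicle; blue-channel (405/460 nm) intensity scored against triamterene as reference fluorophore.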

[16] = qHTS assay to test for compound auto fluorescence at 535 nm (green) in HepG2 cell free culture (AID 720686)
[17] = qHTS assay to test for compound auto fluorescence at 460 nm (blue) in HepG2 cells (AID 720687)
Outline: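 Blue-channel autofluorescence (Ex/Em 405/460 nm, triamterene-equivalent) was measured after 1 hr compound exposure at 37 C, 5% CO2. Cells were HepG2, plated overnight at 37 C in MEM plus 10% FBS.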

[18] = molecular target: Glucocorticoid receptor (Homo sapiens) (UniProt P04150); test: qHTS assay to identify small molecule agonists of the glucocorticoid receptor (GR) signaling pathway (AID 720691; active means well fitted activation curve with a large enough effect in the signal ratio in the repeat runs, not every such curve was filed as active; the % refers to the signal ratio)
Outline: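 Measures GR pathway activation through a GRE-beta-lactamase reporter stably integrated in HeLa cells, with 18 h compound treatment at 37 C and fluorescence detection using a FRET substrate.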

[19] = qHTS assay for small molecule disruptors of the mitochondrial membrane potential (AID 720635); further: potency means the concentration at half of the fitted maximal effect
Outline: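 Mitochondrial membrane potential tracked with Mito-MPS dye, red aggregates (ex 540/em 590 nm) against green monomers (ex 490/em 535 nm). Compound treatment 1 hr at 37C, dye 30 min in HepG2.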

[20] = molecular target: Glucocorticoid receptor (Homo sapiens) (UniProt P04150); test: qHTS assay to identify small molecule antagonists of the glucocorticoid receptor (GR) signaling pathway (AID 720692; active means well fitted inhibition curve with a large enough effect in the signal ratio in the repeat runs, not every such curve was filed as active; the % refers to the signal ratio)
Outline: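 Tox21 10K library screened in concentration-response for blockade of dexamethasone (5 nM final)-induced GRE-bla reporter activity in HeLa cells; 18 h treatment, fluorescence read.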
On the % scale 0 is the no-effect control and ±100 the full control effect.

Glucocorticoid receptor (Homo sapiens), sequence (P04150 whole entry, looked up): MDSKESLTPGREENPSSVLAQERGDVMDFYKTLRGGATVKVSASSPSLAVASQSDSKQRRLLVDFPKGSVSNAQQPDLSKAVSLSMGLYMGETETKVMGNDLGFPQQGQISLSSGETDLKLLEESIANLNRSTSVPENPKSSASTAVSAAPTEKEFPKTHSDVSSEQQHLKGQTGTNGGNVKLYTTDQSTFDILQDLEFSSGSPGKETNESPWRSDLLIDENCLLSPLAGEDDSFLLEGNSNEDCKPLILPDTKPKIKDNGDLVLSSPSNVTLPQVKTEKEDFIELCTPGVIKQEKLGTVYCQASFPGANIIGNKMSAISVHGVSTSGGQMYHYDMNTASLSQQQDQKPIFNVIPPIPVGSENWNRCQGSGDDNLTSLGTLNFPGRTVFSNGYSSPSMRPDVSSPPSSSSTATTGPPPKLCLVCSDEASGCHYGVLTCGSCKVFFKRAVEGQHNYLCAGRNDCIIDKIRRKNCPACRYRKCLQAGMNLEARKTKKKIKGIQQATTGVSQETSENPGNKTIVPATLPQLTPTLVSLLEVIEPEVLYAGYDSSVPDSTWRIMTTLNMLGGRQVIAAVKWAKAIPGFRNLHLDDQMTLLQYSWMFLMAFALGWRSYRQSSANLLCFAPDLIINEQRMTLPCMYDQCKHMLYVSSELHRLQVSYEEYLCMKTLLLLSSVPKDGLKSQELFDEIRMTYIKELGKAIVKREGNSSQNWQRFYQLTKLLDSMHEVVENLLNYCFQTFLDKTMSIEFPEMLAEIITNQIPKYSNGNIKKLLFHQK

C=C(C)[C@@H]1CCC2=CCC[C@@H](C)[C@]2(C)C1
inactive: Potency [1] | Potency [2] | Potency [3] | Potency [4] | Potency [5] | outcome [6] | outcome [7] | Potency [8] | outcome [9] | outcome [10] | Potency [11] | outcome [12] | outcome [13] | outcome [14] | Potency [15] | outcome [16] | Potency [17] | Potency [18]

C/C=C(/C(=C/C)c1ccc(O)cc1)c1ccc(O)cc1
inactive: Potency [2] | Potency [4] | Potency [5] | fluorescence, relative to Rose Bengal [6] 0.479% [at 18.6 µM] | fluorescence, % of fluorescein control [7] 0.154% [at 18.6 µM] | fluorescence, % of triamterene [8] 0.118% [at 18.6 µM] | fluorescence, % of fluorescent control [9] 0.023% [at 18.6 µM] | fluorescence, % of fluorescein [10] 0.128% [at 18.6 µM] | fluorescence, % of fluorescent control [11] 0.115% [at 18.6 µM] | activity change [12] -0.004% [at 18.6 µM] | fluorescence, % of fluorescent control [13] 0.121% [at 18.6 µM] | fluorescence, % of Rose Bengal [14] 0.0319% [at 18.6 µM] | fluorescence, % of fluorescent control [15] -0.0042% [at 18.6 µM] | fluorescence, % of fluorescent control [17] 0.0165% [at 18.6 µM] | Potency [18]
active: Potency [1] 3.2 µM | Potency [19] 9.02 µM

Cc1ccc(OC(=O)c2ccccc2O)cc1
inactive: Potency [1] | Potency [3] | Potency [4] | Potency [5] | Potency [19] | outcome [6] | outcome [7] | outcome [9] | outcome [10] | Potency [11] | outcome [12] | outcome [13] | outcome [14] | Potency [15] | outcome [16] | Potency [17] | Potency [18]

CC(C)C=O
inactive: Potency [1] | Potency [3] | Potency [5] | Potency [19] | outcome [6] | outcome [7] | Potency [8] | outcome [9] | outcome [10] | Potency [11] | outcome [12] | outcome [13] | outcome [14] | Potency [15] | Potency [17] | Potency [18] | Potency [20]

CO/N=C(/C(=O)N[C@@H]1C(=O)N2C(C(=O)O)=C(COC(N)=O)CS[C@H]12)c1ccco1
inactive: Potency [1] | Potency [3] | Potency [5] | Potency [19] | outcome [6] | outcome [7] | Potency [8] | outcome [9] | outcome [10] | Potency [11] | outcome [12] | outcome [13] | outcome [14] | Potency [15] | Potency [18]

Oc1cccc(O)c1O
inactive: Potency [1] | Potency [2] | Potency [3] | Potency [5] | outcome [6] | outcome [7] | outcome [9] | outcome [10] | Potency [11] | outcome [12] | outcome [13] | Potency [15] | outcome [16] | Potency [17] | Potency [18] | Potency [20]

CN1CCCN=C1COC(=O)C(O)(c1ccccc1)C1CCCCC1 (stereo not given)
inactive: Potency [1] | Potency [3] | Potency [4] | Potency [5] | outcome [6] | outcome [7] | Potency [8] | outcome [9] | outcome [10] | Potency [11] | outcome [12] | outcome [13] | outcome [14] | Potency [15] | outcome [16] | Potency [17] | Potency [18] | Potency [20]

CC=C(Cl)Cl
inactive: Potency [1] | Potency [2] | Potency [3] | Potency [5] | outcome [6] | outcome [7] | Potency [8] | outcome [9] | outcome [10] | Potency [11] | outcome [12] | outcome [13] | outcome [14] | Potency [15] | Potency [17] | Potency [18]

CC(C)=CCC/C(C)=C/CC/C(C)=C/CCC(=O)OC/C=C(\C)CCC=C(C)C
inactive: Potency [1] | Potency [3] | Potency [4] | Potency [5] | outcome [6] | outcome [7] | Potency [8] | outcome [9] | outcome [10] | Potency [11] | outcome [12] | outcome [13] | outcome [14] | Potency [15] | outcome [16] | Potency [17] | Potency [18]

O=c1c(O)c(-c2ccc(O)cc2)oc2cc(O)cc(O)c12
active: Potency [19] 3.84 µM and 328 nM
inactive: Potency [1] | Potency [3] | Potency [4] | Potency [5] | outcome [6] | outcome [7] | Potency [8] | outcome [9] | outcome [10] | Potency [11] | outcome [12] | outcome [13] | outcome [14] | Potency [15] | outcome [16] | Potency [18]

C=C1C[C@@]23CC[C@H]4[C@@](C)(CCC[C@@]4(C)C(=O)O[C@@H]4O[C@H](CO)[C@@H](O)[C@H](O)[C@H]4O)[C@@H]2CC[C@]1(O[C@@H]1O[C@H](CO)[C@@H](O)[C@H](O[C@@H]2O[C@H](CO)[C@@H](O)[C@H](O)[C@H]2O)[C@H]1O[C@@H]1O[C@H](CO)[C@@H](O)[C@H](O)[C@H]1O)C3
inactive: Potency [1] | Potency [3] | Potency [4] | Potency [5] | Potency [19] | outcome [6] | outcome [7] | outcome [9] | outcome [10] | Potency [11] | outcome [12] | outcome [13] | outcome [14] | Potency [15] | outcome [16] | Potency [17] | Potency [18]

C=COCC(C)C
inactive: Potency [1] | Potency [3] | Potency [4] | Potency [5] | outcome [6] | outcome [7] | Potency [8] | outcome [9] | outcome [10] | Potency [11] | outcome [12] | outcome [13] | outcome [14] | Potency [15] | outcome [16] | Potency [17]

O=c1[nH]c2ccc(Cl)cc2o1
inactive: Potency [1] | Potency [3] | Potency [4] | Potency [5] | outcome [6] | outcome [7] | Potency [8] | outcome [9] | outcome [10] | Potency [11] | outcome [12] | outcome [13] | Potency [15] | Potency [17]

O=C(CCc1ccc(O)cc1)c1c(O)cc(O)cc1O
inactive: Potency [2] | Potency [3] | outcome [6] | outcome [7] | outcome [9] | outcome [10] | Potency [11] | outcome [12] | outcome [13] | outcome [14] | Potency [15] | outcome [16] | Potency [17]
active: Potency [1] 70.1 µM | Potency [19] 3.13 µM
